# Active and inactive are the calls of the source.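 How the source made its calls: active means half-maximal potency of 10 µM or stronger, response changing by 30% or more across doses, valid fit; inactive means the rest.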
# Assay: disruption of GST–glutathione bead interaction – biochemical, flow cytometry beads, round 2, counter-screen for Rab7 GTPase inhibitor project, SAR follow-up (AID 602145)
# Settings: GST-GFP binding to GSH beads; series mostly up to 100 µM; percent response (binding retained): at the top concentration
row,SMILES,percent response (binding retained)
1,CCC1(C)Cc2c(sc(NC(=S)NC(=O)c3ccccc3)c2C(=O)O)CO1 (configuration not stated),93.9% (inactive)
2,CC1(C)Cc2c(sc(NC(=S)NC(=O)c3ccc(F)cc3)c2C(=O)O)CO1,93.4% (inactive)
3,CC1(C)Cc2c(sc(NC(=S)NC(=O)C3CCCCC3)c2C(=O)O)CO1,90.5% (inactive)
4,CC(C)(C)C1Cc2c(sc(NC(=S)NC(=O)c3ccccc3)c2C(=O)O)CO1 (configuration not stated),92.7% (inactive)
5,Cc1cccc(C(=O)NC(=S)Nc2sc3c(c2C(=O)O)CC(C)(C)OC3)c1,99.6% (inactive)
6,O=C(NC(=S)Nc1sc2c(c1C(=O)O)CC1(CCCC1)OC2)c1ccccc1,100% (inactive)
7,CC1(C)Cc2c(sc(NC(=S)NC(=O)c3ccco3)c2C(=O)O)CO1,90% (inactive)
8,O=C(NC(=S)Nc1sc2c(c1C(=O)O)CCOC2)c1ccccc1,89.5% (inactive)
9,CC1(C)Cc2c(sc(NC(=S)NC(=O)c3cccs3)c2C(=O)O)CO1,90.7% (inactive)
10,Cc1ccc(C(=O)NC(=S)Nc2sc3c(c2C(=O)O)CC(C)(C)OC3)cc1,95.8% (inactive)
11,Cc1ccccc1C(=O)NC(=S)Nc1sc2c(c1C(=O)O)CC(C)(C)OC2,99.8% (inactive)
12,COc1ccccc1C(=O)NC(=S)Nc1sc2c(c1C(=O)O)CC(C)(C)OC2,97.3% (inactive)

# From PubChem BioAssay AID602145 (NMMLSC, 2011)
